High-throughput results as filed in PubChem BioAssay.
This is a sample that favours compounds with a hit; in the whole collection about 3.1% have one here.
Mtb FBA inh: Mtb FBA enzyme inhibitors, primary screen, biochemical, fluorescence, strain H37Rv; purified M. tuberculosis FBA, fluorescence read-out; inhibition, % at 1 µM; 360,000 compounds, 2.3% hits; Fructose-bisphosphate aldolase (Mycobacterium tuberculosis (strain ATCC 25618 / H37Rv)), …;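 further: 0% = vehicle and 100% = reference inhibitor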
Target sequence (P9WQA3 whole entry, looked up): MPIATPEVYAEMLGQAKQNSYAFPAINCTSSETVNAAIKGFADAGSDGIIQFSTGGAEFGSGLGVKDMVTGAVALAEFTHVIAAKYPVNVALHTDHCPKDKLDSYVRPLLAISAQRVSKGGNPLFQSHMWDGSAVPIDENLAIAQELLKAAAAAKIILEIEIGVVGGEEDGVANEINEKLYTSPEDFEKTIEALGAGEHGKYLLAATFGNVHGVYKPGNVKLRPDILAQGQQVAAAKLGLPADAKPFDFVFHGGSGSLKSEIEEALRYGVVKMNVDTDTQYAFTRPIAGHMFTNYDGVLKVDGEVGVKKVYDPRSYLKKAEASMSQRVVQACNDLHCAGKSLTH
3CLpro inhibitor: SARS-CoV 3CLpro protease inhibitors, primary screen, biochemical, quenched FRET; Replicase polyprotein 1ab (Severe acute respiratory syndrome coronavirus), P0C6X7; recombinant SARS-CoV 3CLpro, quenched FRET peptide cleavage; inhibition, % at 6 µM; 290,000 compounds, 0.14% hits; in the data active means inhibition above about 12%
GDH-TPI counter-1: GDH-TPI coupling enzyme inhibitors, primary screen, artefact control for M. tuberculosis FBA inhibitor project, biochemical, absorbance, full deck. 360,000 compounds, 1.2% hits. inhibition, % at 4.8 µM. GDH-TPI coupled enzyme counterscreen, NADH absorbance. AID 588335, 2011; in the data active means inhibition above about 30%;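 further: 0% = DMSO wells and 100% = wells lacking the enzyme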
BioA inh: M. tuberculosis BioA enzyme inhibitors, primary screen, biochemical, plate reader, single point, HTS; inhibition, % at 9.99 µM; 7,8-diaminopelargonic acid synthase BioA (Mycobacterium tuberculosis); purified M. tuberculosis BioA enzyme; AID 602481, 2012; 360,000 compounds, 0.096% hits; in the data active means inhibition above about 40%
FadD28 binding: inhibitors of FadD28 bisubstrate probe binding, primary screen, biochemical, fluorescence polarization, single point | Mycobacterium tuberculosis FadD28 fatty-acid-AMP ligase | inhibition, % at 12.5 µM | 360,000 compounds, 0.22% hits; in the data active means inhibition above about 8.5%, passing the limit was not always enough
Mtb FBA confirm: M. tuberculosis aldolase blockers, biochemical, fluorescence, strain H37Rv, confirmation; shares compounds with Mtb FBA inh; purified M. tuberculosis FBA, fluorescence read-out; inhibition, % at 1 µM; 5,600 compounds, 78% hits; AID 651616, 2012;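 further: 0% = vehicle wells and 100% = reference inhibitor wells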
GDH-TPI counter-2: GDH-TPI coupling enzyme inhibitors, artefact control for M. tuberculosis FBA inhibitor project, biochemical, fluorescence, high throughput; inhibition, % at 1 µM; shares compounds with Mtb FBA inh; 5,600 compounds, 81% hits; GDH-TPI coupled enzyme counterscreen; in the data active means inhibition above about 10%
Active calls of the source: *; nt = no result shown; + = active, no number. Unless noted, no stated cut-off is given here; in the data, active means inhibition above about 27%; inactive means the rest.

SMILES	Mtb FBA inh	3CLpro inhibitor	GDH-TPI counter-1	BioA inh	FadD28 binding	Mtb FBA confirm	GDH-TPI counter-2
OCCNc1c2ccccc2nc2c(F)c(F)c(F)c(F)c12	72*	3	2	nt	-1	+	+
COCCCn1c(=N)c(C(=O)NCc2ccc3c(c2)OCO3)cc2c(=O)n3cccc(C)c3nc21	-2	nt	4	nt	0	nt	nt
O=C(N/N=C/c1cn(CCOc2ccccc2)c2ccccc12)c1ccncc1	0	7	9	-6	-2	nt	nt
Cc1ccc(N(C(=O)Cn2nnc3ccccc32)C(C(=O)NCc2ccco2)c2ccc(C)o2)cc1 (stereo not given)	2	10	-6	5	-4	nt	nt
C[C@H]1CN([C@@H](C)CO)C(=O)c2cc(C#CC3(O)CCCC3)cnc2O[C@H]1CN(C)C(=O)Cc1cccnc1	nt	nt	nt	2	nt	nt	nt
c1ccc(C2=NN(c3ccccc3)CC2)cc1	49*	-1	25	1	0	-2	-5
CCN(CC)c1ccc(/C=N/N(c2ccccc2)c2ccccc2)c(O)c1	-3	1	14	-14	-3	nt	nt
CCOC(=O)Nc1ccc2nc(-c3cscn3)[nH]c2c1	28*	nt	19	2	0	51*	38*
CO[C@@H]1CN(C)C(=O)c2cc(NC(=O)C3CC3)ccc2OC[C@@H](C)N(C(=O)c2cccnc2)C[C@@H]1C	nt	nt	nt	-4	nt	nt	nt
O=C(Nn1c(O)c(C=C2N=c3ccccc3=N2)sc1=S)c1cccc(Cl)c1	-8	-1	19	-3	-1	nt	nt
Cn1c(=O)c2cc(NC(=O)Cc3ccccc3F)ccc2n1C/C=C/c1ccccc1	62*	nt	9	-1	0	+	+
COc1cc(-c2cc3nc(NC4CCCCC4)ccn3n2)cc(OC)c1OC	31*	nt	11	0	-2	-8	-7
O=C(N[C@@H]1C=C[C@H](CC(=O)N2CCc3ccccc3C2)O[C@H]1CO)C1CC1	nt	nt	nt	-1	nt	nt	nt
COc1cccc(NC(=O)c2sc3nc(N4CCOCC4)c4c(c3c2N)CCCC4)c1	29*	2	14	-1	-1	48*	45*
CC(=O)N[C@@H]1CC[C@H](CCNC(=O)C2CCC2)O[C@H]1CO	nt	nt	nt	7	nt	nt	nt
Cc1nn(CC(=O)Nc2ccc3c(c2)nc2n3CCN(C3CCCCC3)C2)c(=O)c2ccccc12	51*	1	-1	-1	-8	130*	101*
CN1[C@H](C(=O)NCC2CCCCC2)[C@@H](CO)[C@@H]2Cn3c(cccc3=O)[C@@H]21	nt	nt	nt	-1	nt	nt	nt
Cc1coc2c1c(C)cc1oc(=O)c(CC(=O)N[C@@H](C)C(=O)O)c(C)c12	38*	0	-6	-1	-6	+	+
Cc1ccc(CN2CC(C(=O)Nc3ccc4c(C)cc(=O)oc4c3)CC2=O)cc1 (stereo not given)	89*	-4	16	nt	0	96*	74*
CCCCn1c(-c2cccc(Br)c2)nc2cc3[nH]c(=O)c(C(C)C)nc3cc21	34*	-2	21	-2	-9	8	-1
COc1ccc(CNC(=O)C2(C)Cc3c(-c4ccc(C(N)=O)cc4)ccnc3O2)cc1OC (stereo not given)	8	nt	15	17	-2	nt	nt
COCC(=O)Nc1ccc2c(c1)OC[C@H](C)N(Cc1ccccn1)C[C@@H](C)[C@H](OC)CN(C)C2=O	nt	nt	nt	0	nt	nt	nt
O=C(OCc1cc(=O)oc2cc(O)ccc12)c1cc(S(=O)(=O)N2CCOCC2)ccc1F	41*	nt	20	-2	-1	-1	-5
COc1ccc2ccc(=O)oc2c1CC(=O)C(C)C	39*	nt	14	7	-2	27	18*
CCOC(=O)N1CCN(C(=O)c2ccc3oc(CCc4ccccc4)nc3c2)CC1	-2	nt	6	0	0	nt	nt
